# Where “and” joins values, the source holds several entries; their conditions need not be identical. Identical values can stand only once. Results filed as inconclusive are left out. Some compounds were tested as several samples or in several runs, with calls that do not always agree. Calls of active or inactive are those of the source. Unless noted, calls come from the whole dose curve; as a rule, active = well fitted curve in the direction sought with a large enough effect; inconclusive = small, poorly fitted or top-dose-only effect, or another doubt; inactive = no such curve, though single readings can be large; an effect the other way counts as inactive or inconclusive.
# Experiments:
# [1] = target: Cytochrome P450 2C9 (Homo sapiens) (UniProt P11712); experiment: qHTS Assay for Inhibitors and Substrates of Cytochrome P450 2C9 (AID 883); note: potency is the fitted concentration of half-maximal effect; nearly all actives have a fitted effect of over 60% in size
# Sequence of Cytochrome P450 2C9 (Homo sapiens) (P11712 whole entry, looked up): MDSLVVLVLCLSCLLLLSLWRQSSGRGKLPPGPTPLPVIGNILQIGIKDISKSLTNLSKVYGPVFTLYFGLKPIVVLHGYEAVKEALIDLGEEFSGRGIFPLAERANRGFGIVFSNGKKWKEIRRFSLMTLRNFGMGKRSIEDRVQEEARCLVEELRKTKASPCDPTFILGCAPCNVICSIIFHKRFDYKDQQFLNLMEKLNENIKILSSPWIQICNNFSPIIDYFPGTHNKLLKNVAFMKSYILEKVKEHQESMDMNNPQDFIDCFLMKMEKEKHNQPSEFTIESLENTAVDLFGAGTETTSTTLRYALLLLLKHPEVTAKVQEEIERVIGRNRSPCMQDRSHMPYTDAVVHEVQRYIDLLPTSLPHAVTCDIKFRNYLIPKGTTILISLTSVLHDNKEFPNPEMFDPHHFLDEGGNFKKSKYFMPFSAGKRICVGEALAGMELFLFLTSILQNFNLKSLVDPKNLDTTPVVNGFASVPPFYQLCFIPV
# Method in brief: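 Human CYP2C9 (10nM) hydroxylated Luciferin-H (100uM, at its KM) to luciferin in 25mM KPO4. Compound was preincubated 10 min at 37C, then NADPH regeneration started a 60 min reaction at 37C. Luminescence was read after detection reagent, normalized to 57uM sulphaphenazole.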
# [2] = Confirmatory screen NINDS Rhodamine qHTS for Zika virus inhibitors (AID 1347161); note: potency is the fitted concentration of half-maximal effect; nearly all actives have a fitted effect of over 60% in size
# Method in brief: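 qHTS dose-response: 25 nM linked protease, pH 8.0 Tris/Tween buffer, cpd titration, 15 min RT preinc, 1.5 microM Rhod110 peptide, 15 min reaction (~15% conversion), Ex480/Em540; 4-parameter Hill fit.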
# [3] = target: Rap guanine nucleotide exchange factor 3 (Homo sapiens) (UniProt O95398); experiment: Confirmatory qHTS for antagonist of cAMP-regulated guanine nucleotide exchange factor 3 (EPAC1) (AID 1645880); note: nearly all actives have a fitted effect of over 55% in size; note: potency is the fitted concentration of half-maximal effect
# Sequence of Rap guanine nucleotide exchange factor 3 (Homo sapiens) (O95398 whole entry, looked up): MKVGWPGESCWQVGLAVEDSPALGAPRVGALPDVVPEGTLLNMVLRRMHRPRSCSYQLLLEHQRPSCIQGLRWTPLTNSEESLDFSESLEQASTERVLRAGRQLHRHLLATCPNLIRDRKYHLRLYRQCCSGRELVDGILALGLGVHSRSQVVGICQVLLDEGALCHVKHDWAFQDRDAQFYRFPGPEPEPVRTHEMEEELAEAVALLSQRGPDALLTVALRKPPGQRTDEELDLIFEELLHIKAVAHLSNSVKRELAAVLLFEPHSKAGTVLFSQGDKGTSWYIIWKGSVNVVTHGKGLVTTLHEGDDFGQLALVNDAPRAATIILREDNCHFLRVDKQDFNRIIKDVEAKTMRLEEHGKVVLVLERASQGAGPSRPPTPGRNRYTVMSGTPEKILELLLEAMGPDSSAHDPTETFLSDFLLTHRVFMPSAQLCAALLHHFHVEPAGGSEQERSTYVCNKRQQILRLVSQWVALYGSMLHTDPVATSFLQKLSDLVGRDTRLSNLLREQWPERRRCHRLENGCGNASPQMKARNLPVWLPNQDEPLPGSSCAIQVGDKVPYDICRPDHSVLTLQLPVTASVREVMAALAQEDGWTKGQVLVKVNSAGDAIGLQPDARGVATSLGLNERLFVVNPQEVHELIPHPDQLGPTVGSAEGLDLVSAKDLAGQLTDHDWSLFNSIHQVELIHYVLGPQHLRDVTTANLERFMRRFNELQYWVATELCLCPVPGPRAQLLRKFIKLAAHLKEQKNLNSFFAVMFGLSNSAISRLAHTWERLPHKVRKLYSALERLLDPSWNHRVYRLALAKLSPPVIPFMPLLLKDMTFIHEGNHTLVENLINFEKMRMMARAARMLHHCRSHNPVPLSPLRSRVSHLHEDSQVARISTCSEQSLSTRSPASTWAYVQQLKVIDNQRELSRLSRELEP
# Method in brief: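 Nucleotide exchange uses 100 nM EPAC1, 250 nM RAP1B-BODIPY-GDP and 50 uM GDP, with compounds in a concentration-titration series. After 5 min at room temperature, fluorescence (480 nm ex/540 nm em) is read every 5 min for 30 min. Data are normalized to control ATA and DMSO.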
# [4] = target: Rap guanine nucleotide exchange factor 3 (Homo sapiens) (UniProt O95398); experiment: Confirmatory qHTS for agonist of cAMP-regulated guanine nucleotide exchange factor 3 (EPAC1) (AID 1645881);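 note: EPAC1 catalysed release of BODIPY-GDP from Rap1B seen as fluorescence loss; 100% = effect of cAMP agonist control; nearly all actives have a fitted effect of over 75% in size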
# [5] = Counterscreen qHTS for small molecule stabilizers of the endoplasmic reticulum resident proteome: GLuc-NoTag assay (AID 1508627); note: potency is the fitted concentration of half-maximal effect;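 for activity change, negative = inhibition: SH-SY5Y cells given compound then 100 nM thapsigargin to empty ER calcium; 0% = thapsigargin alone and -100% = DMSO vehicle control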
# Method in brief: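 SH-SY5Y cells stably expressing constitutively secreted GLuc (no SERCaMP tag) were pre-incubated 5 h, treated with compound for 19 h, then 100 nM thapsigargin for 4 h at 37C; medium GLuc read by coelenterazine luminescence.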
# [6] = Confirmatory qHTS for small molecule stabilizers of the endoplasmic reticulum resident proteome: Secreted ER Calcium Modulated Protein (SERCaMP) assay (AID 1508628); note: nearly all actives have a fitted effect of over 40% in size; note: potency is the fitted concentration of half-maximal effect
# Method in brief: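 SH-SY5Y cells stably expressing GLuc-SERCaMP, treated 16 h with compound (primary 1.53, 7.67, 38.3 uM; confirmation 11 concentrations, up to 76.6 uM), then 100 nM thapsigargin for 4 h. Secreted Gaussia luciferase in medium read by coelenterazine luminescence.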
# [7] = Cell Viability qHTS for small molecule stabilizers of the endoplasmic reticulum resident proteome (AID 1508629); conditions: cell viability counter-screen, 100 nM thapsigargin for final 4 h;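 note: human SH-SY5Y neuroblastoma cells carrying the GLuc-SERCaMP reporter; compound exposure about 46 h in total before the viability read; % is set by controls: 0 for no effect and ±100 for the full control effect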
# [8] = Primary qHTS for inhibitors of nuclear receptor binding SET domain protein 2 (NSD2) in an RCH-ACV wild type WT cells (2C) (AID 1645877); note: potency is the fitted concentration of half-maximal effect; nearly all actives have a fitted effect of over 70% in size
# [9] = qHTS drug screen for cell cycle checkpoint inhibitors in PARPi-resistant BRCA-mutant ovarian cancer cell lines. (AID 1963452; calls by dose curve); conditions: PEO1/OlaR viability, CellTiter-Glo luminescence, 96 h, stronger effect = lower value
# Method in brief: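 PEO1, PEO4 and PEO1/OlaR ovarian cancer cells, 600 per well, exposed 96 h at 37C to a dilution series. Viability read by CellTiter-Glo luminescence, normalized to DMSO and empty wells; activity summarized as Z-AUC.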
# [10] = target: Rap guanine nucleotide exchange factor 4 (Homo sapiens) (UniProt Q8WZA2); experiment: Confirmatory qHTS for agonist of cAMP-regulated guanine nucleotide exchange factor 4 (EPAC2) (AID 1645884);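 note: nucleotide exchange releases bodipy-GDP from Rap1 and this lowers its fluorescence; % is set by controls: 0 for no effect and ±100 for the full control effect; nearly all actives have a fitted effect of over 65% in size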
# Sequence of Rap guanine nucleotide exchange factor 4 (Homo sapiens) (Q8WZA2 whole entry, looked up, the tested form may be a part): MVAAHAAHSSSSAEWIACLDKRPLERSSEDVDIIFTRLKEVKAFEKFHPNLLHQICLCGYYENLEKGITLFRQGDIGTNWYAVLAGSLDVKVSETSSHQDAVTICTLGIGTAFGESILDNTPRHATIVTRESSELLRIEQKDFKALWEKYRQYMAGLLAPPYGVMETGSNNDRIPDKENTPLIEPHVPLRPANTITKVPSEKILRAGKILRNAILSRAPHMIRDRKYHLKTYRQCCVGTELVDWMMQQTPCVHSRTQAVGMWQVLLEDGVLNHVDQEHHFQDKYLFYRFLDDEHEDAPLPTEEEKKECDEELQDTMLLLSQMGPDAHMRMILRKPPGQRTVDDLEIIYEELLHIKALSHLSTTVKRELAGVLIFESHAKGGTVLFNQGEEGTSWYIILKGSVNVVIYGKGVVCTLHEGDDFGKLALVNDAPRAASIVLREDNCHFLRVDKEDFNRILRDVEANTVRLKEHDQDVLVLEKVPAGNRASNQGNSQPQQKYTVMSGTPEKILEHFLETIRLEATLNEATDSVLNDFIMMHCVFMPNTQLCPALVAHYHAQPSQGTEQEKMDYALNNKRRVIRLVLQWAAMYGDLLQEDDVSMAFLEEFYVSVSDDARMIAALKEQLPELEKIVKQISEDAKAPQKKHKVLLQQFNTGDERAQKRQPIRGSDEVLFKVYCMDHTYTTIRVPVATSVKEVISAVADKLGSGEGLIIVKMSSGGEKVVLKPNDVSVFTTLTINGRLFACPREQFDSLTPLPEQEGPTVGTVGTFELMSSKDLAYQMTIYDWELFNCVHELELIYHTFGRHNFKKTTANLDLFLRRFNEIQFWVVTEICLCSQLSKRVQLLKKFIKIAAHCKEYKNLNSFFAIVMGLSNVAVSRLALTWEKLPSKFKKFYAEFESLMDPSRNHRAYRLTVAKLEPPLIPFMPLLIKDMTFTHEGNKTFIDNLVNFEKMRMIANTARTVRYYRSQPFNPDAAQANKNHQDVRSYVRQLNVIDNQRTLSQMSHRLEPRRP
# [11] = target: Rap guanine nucleotide exchange factor 4 (Homo sapiens) (UniProt Q8WZA2); experiment: Confirmatory qHTS for antagonist of cAMP-regulated guanine nucleotide exchange factor 4 (EPAC2) (AID 1645885); note: potency is the fitted concentration of half-maximal effect; nearly all actives have a fitted effect of over 25% in size
# [12] = qHTS for Inhibitors of the vitamin D receptor (VDR): Hit Validation using a Texas Red Assay (AID 602201); conditions: VDR coregulator binding, Texas Red fluorescence polarization; agonist-bound VDR ligand-binding domain; note: potency is the fitted concentration of half-maximal effect
# Method in brief: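 Fluorescence polarization (Ex 595/Em 615 nm) of Texas Red (7 nM) with 1.5 uM VDR-LBD and LG19078 (final concentrations). Compounds were incubated for 2 hours at room temperature.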
# [13] = Confirmation and Secondary Assay for Modulators of Hemoglobin Beta Chain Splicing at IVS2 654 locus (AID 910);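 note: per-well total GFP intensity by laser scanning cytometry after 2-day treatment; % of control where 0% means no effect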
# Method in brief: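 HeLa cells stably carrying EGFP interrupted by mutant beta-globin IVS2-654 intron (CMV-driven) were treated with compound for 2 days at 37C; corrected splicing was scored as total peak GFP intensity per well (488 nm excitation, 500-520 nm emission).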
# [14] = Confirmation and Secondary Assay for Modulators of Hemoglobin Beta Chain Splicing at IVS2 705 locus (AID 930);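 note: HeLa cells stably expressing the EGFP-705 splicing reporter; GFP fluorescence per well restored by corrected splicing of the IVS2-705 intron in EGFP; % of control where 0% means no effect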
# Method in brief: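 Per-well GFP, captured at 1 x 8 µm resolution with 488 nm excitation, served as the read-out for HeLa EGFP-705 cells incubated 2 days with test compound versus DMSO.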
# [15] = target: Muscarinic acetylcholine receptor M1 (Rattus norvegicus) (UniProt P08482); experiment: qHTS Assay for Antagonists of Acetylcholine Muscarinic M1 Receptor: Measurement of IP-One Response (AID 944); note: nearly all actives have a fitted effect of over 75% in size
# Sequence of Muscarinic acetylcholine receptor M1 (Rattus norvegicus) (P08482 whole entry, looked up): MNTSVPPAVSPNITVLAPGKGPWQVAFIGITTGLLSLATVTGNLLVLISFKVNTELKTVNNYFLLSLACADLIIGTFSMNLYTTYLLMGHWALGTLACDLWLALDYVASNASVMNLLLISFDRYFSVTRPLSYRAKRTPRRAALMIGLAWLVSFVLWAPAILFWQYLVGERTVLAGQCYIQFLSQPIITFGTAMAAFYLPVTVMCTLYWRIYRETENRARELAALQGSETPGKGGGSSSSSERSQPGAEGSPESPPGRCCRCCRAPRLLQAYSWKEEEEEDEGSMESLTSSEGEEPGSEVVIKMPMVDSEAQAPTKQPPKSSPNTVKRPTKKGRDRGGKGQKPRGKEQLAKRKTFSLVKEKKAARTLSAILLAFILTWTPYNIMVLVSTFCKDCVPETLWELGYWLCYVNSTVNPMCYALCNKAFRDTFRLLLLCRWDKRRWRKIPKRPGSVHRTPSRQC
# Method in brief: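 CHO cells stably expressing rat M1, pretreated 10 min with compound, then stimulated 30 min with carbachol at EC80 (200 nM) in LiCl-containing buffer pH 7.4; IP1 accumulation read by HTRF competition (665/620 nm).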
# [16] = target: Pyruvate kinase (Leishmania mexicana) (UniProt Q27686); experiment: qHTS Validation Assay for Inhibitors of Leishmania Mexicana Pyruvate Kinase (AID 945);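 note: 0% = DMSO only neutral control wells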
# Sequence of Pyruvate kinase (Leishmania mexicana) (Q27686 2-499 E452W): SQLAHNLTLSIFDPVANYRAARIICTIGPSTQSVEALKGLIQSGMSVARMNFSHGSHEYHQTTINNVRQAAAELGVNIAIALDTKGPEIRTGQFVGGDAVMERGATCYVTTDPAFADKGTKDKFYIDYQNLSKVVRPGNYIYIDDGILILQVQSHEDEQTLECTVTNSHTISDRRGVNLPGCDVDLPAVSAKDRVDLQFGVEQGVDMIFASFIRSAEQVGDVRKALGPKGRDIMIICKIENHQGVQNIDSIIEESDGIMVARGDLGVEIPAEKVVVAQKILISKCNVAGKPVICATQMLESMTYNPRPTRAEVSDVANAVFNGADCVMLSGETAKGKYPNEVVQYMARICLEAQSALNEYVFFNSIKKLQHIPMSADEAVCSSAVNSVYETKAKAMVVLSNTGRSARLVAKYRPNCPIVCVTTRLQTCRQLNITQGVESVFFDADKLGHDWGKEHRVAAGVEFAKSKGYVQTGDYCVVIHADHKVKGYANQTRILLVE
# Method in brief: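 An endpoint luciferase assay: 0.2 nM LmPYK E451W turns over 0.5 mM PEP with 0.1 mM ADP for 1 h at room temperature, pH 7.2, before PKLight addition. Values are normalized to DMSO-only wells.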
# [17] = target: Catechol O-methyltransferase (Homo sapiens) (UniProt P21964); experiment: Confirmatory Screen for Target Class Profiling of Small Molecule Inhibitors of Methyltransferases (AID 1745852; calls by dose curve; note: potency is the fitted concentration of half-maximal effect); conditions: MTase-Glo luminescence, SAH detection, recombinant enzyme; measured here: COMT max response; stronger effect = lower value
# Sequence of Catechol O-methyltransferase (Homo sapiens) (P21964 whole entry, looked up): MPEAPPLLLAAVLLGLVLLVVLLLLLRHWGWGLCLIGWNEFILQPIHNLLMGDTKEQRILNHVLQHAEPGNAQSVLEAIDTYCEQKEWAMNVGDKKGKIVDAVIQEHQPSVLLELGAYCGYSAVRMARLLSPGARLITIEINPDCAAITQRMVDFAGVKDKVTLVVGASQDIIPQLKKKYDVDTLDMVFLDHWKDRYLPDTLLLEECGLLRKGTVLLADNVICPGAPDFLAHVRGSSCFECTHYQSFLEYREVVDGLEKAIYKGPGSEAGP
# [18] = target: Guanidinoacetate N-methyltransferase (Homo sapiens) (UniProt Q14353); experiment: as above; conditions: activity change, negative = inhibition: at 57.3 µM (top of the series) unless noted
# [19] = target: Nicotinamide N-methyltransferase (Homo sapiens) (UniProt P40261); experiment: as above; conditions: MTase-Glo luminescence, SAH detection, recombinant enzyme; measured here: NNMT max response; stronger effect = lower value
# Sequence of Nicotinamide N-methyltransferase (Homo sapiens) (P40261 whole entry, looked up): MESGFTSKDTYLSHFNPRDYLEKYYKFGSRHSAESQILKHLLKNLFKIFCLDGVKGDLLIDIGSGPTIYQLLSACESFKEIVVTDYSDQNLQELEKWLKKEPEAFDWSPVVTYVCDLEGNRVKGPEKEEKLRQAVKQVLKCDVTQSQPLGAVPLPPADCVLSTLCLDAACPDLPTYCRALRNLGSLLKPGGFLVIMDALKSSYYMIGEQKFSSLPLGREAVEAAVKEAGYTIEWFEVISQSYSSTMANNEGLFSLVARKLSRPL
# [20] = target: Phenylethanolamine N-methyltransferase (Homo sapiens) (UniProt P11086); experiment: as above; conditions: MTase-Glo luminescence, SAH detection, recombinant enzyme; measured here: PNMT max response; stronger effect = lower value
# Sequence of Phenylethanolamine N-methyltransferase (Homo sapiens) (P11086 whole entry, looked up): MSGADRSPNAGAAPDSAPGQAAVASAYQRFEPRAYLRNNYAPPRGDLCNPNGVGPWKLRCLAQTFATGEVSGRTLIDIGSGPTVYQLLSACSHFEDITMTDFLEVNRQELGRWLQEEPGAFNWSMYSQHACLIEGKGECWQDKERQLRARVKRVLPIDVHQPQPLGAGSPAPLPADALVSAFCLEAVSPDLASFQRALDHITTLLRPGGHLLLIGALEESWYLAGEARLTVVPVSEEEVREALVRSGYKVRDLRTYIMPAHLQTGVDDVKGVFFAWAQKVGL
compound,measurement,setting,value
C=CC(C)(C)c1[nH]c2ccccc2c1C1=C(O)C(=O)C(c2c[nH]c3c(CC=C(C)C)cccc23)=C(O)C1=O,Potency,[1],7.94 µM (active)
same,Potency,[2],49.4 µM (active)
same,Potency,[3],4.98 µM (active)
same,outcome,[4],inactive
O=C(O)C1NCCN(C(=O)c2ccc3c(ccc4ccccc43)c2)C1C(=O)O (configuration not stated),Potency,[5],inactive
same,Potency,[6],inactive
same,max response,[7],28.7% (inactive)
C[C@@H](Nc1cc(F)cc(F)c1)c1cc(C(=O)N(C)C)cc2c(=O)cc(N3CCOCC3)oc12,Potency,[8],411 nM (active) and 1.18 µM (active)
same,Z-AUC,[9],-0.864 (inactive)
same,Z-AUC,[9]; measured here: PEO1 parental Z-AUC,-0.746
same,Z-AUC,[9]; measured here: PEO4 Z-AUC,-0.41
N#Cc1cc2c(OCC(O)CN3CCN(C(c4ccccc4)c4ccccc4)CC3)cccc2[nH]1 (configuration not stated),Potency,[5],inactive
same,Potency,[6],3.98 µM (active) and inactive
same,max response,[7],3.24% (inactive)
Nc1cc(N)c(N=Nc2ccc(S(=O)(=O)Nc3nccs3)cc2)cc1N=Nc1ccc(S(=O)(=O)Nc2nccs2)cc1,Potency,[2],3.55 µM (active)
CCCCCCc1cc2cc(-c3nnc(-c4cccc(Cl)c4)o3)c(=O)oc2cc1O,Potency,[3],inactive
same,outcome,[10],inactive
same,Potency,[11],7.57 µM (active)
O=C1c2ccccc2CC[C@H]1CNCCc1ccc(O)cc1,Potency,[12],25.1 µM (active)
COc1cc(O)c2c(=O)c(O)c(-c3ccc(O)c(O)c3)oc2c1,outcome,[13],inactive
same,outcome,[14],inactive
same,Potency,[8],14.6 µM (active)
C[C@H](N=C(NC#N)Nc1ccncc1)C(C)(C)C,Potency,[15],inactive
CC1=C(\C=C/C(C)=C/C=C\C(C)=C\C(=O)O)C(C)(C)CCC1,outcome,[13],inactive
same,outcome,[14],inactive
same,Potency,[16],inactive
CNc1cc2c(Nc3cccc(Br)c3)ncnc2cn1,Potency,[5],35.5 µM (active)
same,Potency,[6],2 µM (active)
same,Potency,[8],20.6 µM (active)
same,activity,[17],-38.7%
same,Potency,[18],30.4 µM (active)
same,activity,[19],-23.8%
same,activity,[20],-74.4%
CCCCC/C=C\C/C=C\C/C=C\C/C=C\CCCC(=O)O,outcome,[13],inactive
same,outcome,[14],inactive
same,Potency,[3],49.8 µM (active)
same,outcome,[4],inactive
same,outcome,[10],inactive
same,Potency,[11],44.1 µM (active)
COC(=O)C1=C(C)NC(C)=C([N+](=O)[O-])[C@H]1c1ccccc1C(F)(F)F,Potency,[1],15.8 µM (active) and 2 µM (active)
same,Potency,[15],inactive
same,outcome,[4],inactive
same,outcome,[10],inactive
same,Potency,[11],39.3 µM (active)
O=C1c2ccccc2CCC1CNCCc1ccc(O)cc1 (configuration not stated),Potency,[12],28.2 µM (active)
COc1ccc2c(c1)c(CC(=O)N1CCOCC1)c(C)n2C(=O)c1ccc(Cl)cc1,Potency,[1],39.8 µM (active)
same,Potency,[15],inactive
same,Potency,[16],inactive
CN(C)c1ccc(Nc2c3ccc(NC(=O)CCN4CCCC4)cc3nc3cc(NC(=O)CCN4CCCC4)ccc23)cc1,activity,[17],-13%
same,Potency,[18],24.1 µM (active)
same,activity,[19],-39.2%
same,activity,[20],-14.2%

# From PubChem BioAssay (NCATS)
